PubChem BioAssay AID1041 (National Center for Advancing Translational Sciences (NCATS), 2008)
A number with no mark means an inactive call.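 Rule for the calls: active = compound lifting p16 RNA above DMSO-treated cells by a clear fold change, a shift of a few PCR cycles; inactive = the rest, including any drop in level.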

Assay: p16 Derepression/Induction Secondary Assay for qHTS Assay for Epigenetic Modulators
Conditions: H358 cells, p16 mRNA RT-qPCR, 72 h; stronger effect = higher value
Excerpt: NIH Molecular Libraries Screening Centers Network [MLSCN] NIH Chemical Genomics Center [NCGC] MLSCN Grant: 1 X01 MH079860-01 Assay Provider: Elisabeth D. Martinez, University of Texas SW Medical Center NCGC Assay Overview: This secondary assay characterizes selected actives identified in the qHTS of the Locus Derepression (LDR) assay (PubChem AID 597). The LDR assay detects the derepression of a GFP reporter that is stably integrated in a region of the genome of murine c127i mammary cells that is presumably silenced. Compounds that cause derepression of the locus to express GFP are identified by enumerating GFP positive cells using a laser-scanning microplate cytometer. Selected LDR actives were assayed for the induction of p16 gene expression, a gene silenced by dense methylation of its promoter. […]
NCGC Assay Protocol Summary Exponentially growing H358 non-small cell lung cancer cells were treated daily with fresh media containing the indicated concentrations of compounds for 72 hr. Cellular RNA was extracted, quantified, DNAse treated and reverse transcribed. The resulting cDNA was amplified in TaqMan real time quantitative PCR assays (Applied Biosystems) containing validated primers specific for p16 (Hs00233365_m1). […] Gene expression was measured by fold-induction over control DMSO-treated samples (36-37 average cycle time). […]

For `CN1CSC(=S)N(C)C1`, which fold change is on record?
The fold change was 1.
